# Test results: PubChem BioAssay (Tox21)
# Results filed as inconclusive are left out. Active and inactive are the calls of the source. Calls follow the shape of the dose curve; as a rule, active = well fitted cell-killing curve with a large enough effect in the repeat runs; inconclusive = weak or mixed curves; inactive = no such curve, though single readings can be large or run the other way. Where a SMILES comes first, the peptide text is derived from it. [ ]: non-standard residue; d: D form. pGlu = O=C1CC[C@@H](C(=O)O)N1
# Assay: qHTS assay to identify small molecule agonists of the peroxisome proliferator-activated receptor delta (PPARd) signaling pathway - cell viability counter screen (AID 743211); also: nearly all actives have a fitted effect of over 55% in size
# Details: PPARd-bla HEK293H viability, CellTiter-Glo luminescence, 17 h; series mostly up to 62.6 µM; activity change, negative = cytotoxicity: at the top concentration
# Source text: U.S. Tox21 Program National Center for Advancing Translational Sciences [NCATS] NIH Chemical Genomics Center [NCGC] U.S. Environmental Protection Agency [EPA] National Institutes of Environmental Health Sciences [NIEHS] National Toxicology Program [NTP] U.S. Food and Drug Administration [FDA] Tox21 Assay Overview: The peroxisome proliferator-activated receptors (PPARs) are lipid-activated transcription factors of the nuclear receptor superfamily with three distinct subtypes namely PPAR alpha, PPAR delta (PPARd) and PPAR gamma. All these subtypes heterodimerizes with Retinoid X receptor (RXR) and have different physiological functions. […] To identify the compounds that activate PPAR-delta signaling, GeneBLAzer PPAR delta UAS-bla HEK293H cell line (Invitrogen, Carlsbad, CA, USA) containing a beta-lactamase reporter gene under the control of an Upstream Activator Sequence (UAS) was used to screen the Tox21 compound library. The cytotoxicity of the Tox21 compound library against the PPARd-bla cell line was tested in parallel by measuring the cell viability using CellTiter-Glo assay (Promega, Madison, WI) in the same wells.
# Tox21 Assay Protocol Summary: PPARd-bla cells were dispensed at 3000 cells/6uL/well in 1536-well black wall/clear bottom plates using a Multidrop Combi (Thermo Fisher Scientific, Waltham, MA) dispenser. After the assay plates were incubated at 37 C and 5% CO2 for 5 h, 23 nL of compounds dissolved in DMSO, positive controls or DMSO only was transferred to the assay plate by a Pintool station (Kalypsys, San Diego, CA). The assay plates were incubated at 37C for 17 h. After 1 uL of LiveBLAzerTM B/G FRET substrate was added using a Bioraptr Flying Reagent Dispenser (FRD) workstation (Beckman Coulter, Indianapolis, IN, USA), the plates were incubated at room temperature for 2 h, and fluorescence intensity was measured by an Envision plate reader (PerkinElmer, Shelton, CT). For cell viability readout that measures cytotoxicity, 3 ul/well of CellTiter-Glo reagent was added into the assay plates using a Bioraptr FRD. After 30 min incubation at room temperature, the luminescence intensity in the plates was measured using a ViewLux plate reader (PerkinElmer).
# % is scaled to controls: 0 for no effect and ±100 for the full control effect.
row,SMILES,"activity change, negative = cytotoxicity"
1,OCCc1ccccn1,0.791% (inactive)
2,CC(=O)c1ccccc1[N+](=O)[O-],0.255% (inactive)
3,Cc1ccc(C(=O)c2ccccc2)cc1,1.08% (inactive)
4,CCN[C@H]1C[C@H](C)S(=O)(=O)c2sc(S(N)(=O)=O)cc21,7.06% (inactive)
5,C=C(C)C(=O)OCC(O)CO (stereo not given),-2.38% (inactive)
6,CCCCN1C=CN(C)C1,-7.65% [at 29.1 µM] (inactive)
7,Cc1ncc(COP(=O)(O)O)c(C=O)c1O,3.04% (inactive)
8,O=C(c1ccccc1O)c1ccccc1O,-4.32% (inactive)
9,CC1=CC(=O)[C@H]2C[C@@H]1C2(C)C,-3.21% (inactive)
10,CNCCO,-1.42% (inactive)
11,O=C(O)CNC(=O)c1ccc(CO)o1,-0.288% (inactive)
12,O=S(=O)(O)c1cccc2ccccc12,6.3% (inactive)
13,CCCCCCC1CCC(=O)O1 (stereo not given),5.25% [at 81.1 µM] (inactive)
14,CNCC(O)c1ccc(O)c(O)c1 (stereo not given),-4.42% (inactive)
15,CC(C)(N)C#N,-5.54% [at 81.1 µM] (inactive)
16,NC(CCC(=O)O)C(=O)O (stereo not given),1.3% (inactive)
17,Cc1cccc(C)c1NC(=O)CC12CCCN1CCC2,4.24% (inactive)
18,O=C(O)CC(C(=O)O)S(=O)(=O)O (stereo not given),-18.8% (inactive)
19,CCCO[Si](OCCC)(OCCC)OCCC,1.52% (inactive)
20,CC(C)(C)C(=O)c1ccccc1,13.8% (inactive)

row,SMILES,"activity change, negative = cytotoxicity"
1,Cc1coc2ccccc2c1=O,0.946% (inactive)
2,NCCCC(N)(C(=O)O)C(F)F (stereo not given),-0.994% (inactive)
3,CCCCOCCOC(=O)COc1cc(Cl)c(Cl)cc1Cl,1.09% (inactive)
4,c1ccc(CCc2ccccc2)cc1,1.89% (inactive)
5,NC(=O)Cc1cccc2ccccc12,-1.89% (inactive)
6,CC1OC1C1CCC2(C)OC2C1 (stereo not given),-0.272% (inactive)
7,CCCCCC(C)N (stereo not given),0.884% (inactive)
8,CO[C@@]1(NC(=O)C(C(=O)O)c2ccc(O)cc2)C(=O)N2C(C(=O)O)=C(CSc3nnnn3C)CO[C@@H]21 (stereo not given in full),7.79% (inactive)
9,O=C(O)CCCC[P+](c1ccccc1)(c1ccccc1)c1ccccc1,9.17% (inactive)
10,CC1=C(C/C=C(\C)CCC[C@H](C)CCC[C@H](C)CCCC(C)C)C(=O)c2ccccc2C1=O,-17.6% (inactive)
11,C[C@@H]1CCC[C@H](C)N1,11.1% (inactive)
12,[Ca+2],-8.89% (inactive)
13,CN(C)C(=O)Oc1ccc[n+](C)c1,3.12% (inactive)
14,CCNC(=O)[C@@H]1CCCN1C(=O)[C@H](CCCN=C(N)N)NC(=O)[C@H](CC(C)C)NC(=O)CNC(=O)[C@H](Cc1ccc(O)cc1)NC(=O)[C@H](CO)NC(=O)[C@H](Cc1c[nH]c2ccccc12)NC(=O)[C@H](Cc1cnc[nH]1)NC(=O)[C@@H]1CCC(=O)N1 ([pGlu]HWSYGLRP-NHEt),1.46% (inactive)
15,CN1CC(=O)N/C1=N/C(=O)Nc1cccc(Cl)c1,1.5% (inactive)
16,NC(=O)N[C@@H](CCC(=O)O)C(=O)O,5.49% (inactive)
17,O=C(CO)[C@@H](O)[C@H](O)[C@H](O)CO,0.0537% [at 81.1 µM] (inactive)
18,CCN(Cc1ccccc1)c1ccccc1,-3.3% (inactive)
19,COc1ccnc(CS(=O)c2nc3cc(OC(F)F)ccc3[nH]2)c1OC (stereo not given),2.16% [at 81.1 µM] (inactive)
20,CCOc1ccccc1OCC,-0.874% (inactive)
